Experimental findings from ChEMBL document CHEMBL1157539, “Thousands of chemical starting points for antimalarial lead identification” (Nature, 2010) are described below.

The test system of the test is Plasmodium falciparum. Description: GSK_TCMDC: Inhibition of Plasmodium falciparum 3D7 in whole red blood cells, using parasite LDH activity as an index of growth. Test compounds present at 2uM. Type of test: functional.
For `Br.CCCCCCCn1c2c(c(=N)c3c1CCC3)CCCC2`, the Inhibition (as a rule, the change of the read-out against control, counted positive when it falls) is listed as 98%.

Take `O=C(/C=C/c1ccc(Cl)cc1)NCCCCCN1CCCN(C(=O)Nc2ccc(F)c(Cl)c2)CC1`: the Inhibition turned out to be 94%. For the compound `Nc1ncc(-c2ccc(F)cc2)c2ccc(-c3cccc(F)c3)cc12`, the Inhibition stood at 99%. Next, `Cc1cc(C(=O)Nc2ccc3c(c2)CCN3C2CCN(Cc3cccc4cc[nH]c34)C2)no1` (configuration not stated): 97%; `COc1cccc2cc(C(=O)N[C@@H](CC(C)C)C(=O)N[C@H](/C=N/NC(=O)N3CCN(C)CC3)CCc3ccccc3)oc12.Cl`: 85%; `COc1ccc2nccc([C@@H](O)CN3CCC(NCc4cnc5c(c4)NC(=O)CS5)C(F)C3)c2c1.Cl` (some centres not stated): 90%.

The compound `C=C(F)c1sc(CNCCCNc2nc3ccccc3[nH]2)c(C)c1Br` gave an Inhibition of 100%. Regarding `CN(CCO)Cc1cccc(-c2ccc(NC(=O)c3cccc(C#N)c3)cc2)c1.O=C(O)C(F)(F)F`, the Inhibition came out at 97%.

With `Cc1noc(C)c1-c1ccc2c(Nc3ccc([N+](=O)[O-])cc3)c(C(N)=O)cnc2c1.Cl`, the Inhibition turned out to be 100%. For the compound `CN1CCCN(Cc2cccc(-c3cccc(NC(=O)c4cccc(C#N)c4)c3)c2)CC1.O=C(O)C(F)(F)F`, the Inhibition is listed as 95%. `Cc1ccc2c(c1)nc(N)n2C[C@H](O)c1ccccc1`: the Inhibition is 100%. The same measure for `COc1ccc(-c2cccc(NC(=O)c3cccc(Cl)c3)c2)cc1CN1CCN(C)CC1.O=C(O)C(F)(F)F`: 100%; for `CCc1ccc(-n2c(=O)c3cccnc3n2CC(=O)NC2CCCC2)cc1`: 98%; for `Cc1ccccc1C1CCN(C2CCC(NC(=O)c3ccc(-c4cccc(C(F)(F)F)c4)o3)CC2)CC1` (configuration not stated): 99%.

`C[C@H](Cc1ccc(CCc2ccc(C[C@@H](C)NC[C@H](O)c3cccc(Cl)c3)cc2)cc1)NC[C@H](O)c1cccc(Cl)c1.Cl` registered an Inhibition of 95%. Next, `Cl.c1ccc(CC2=NCCN2)cc1` [TOLAZOLINE HYDROCHLORIDE]: 94%.

As to `N#Cc1ccc(-n2cc(C(=O)Nc3ccc4c(c3)CCN(C3CCC3)CC4)c(C(F)(F)F)n2)cc1.O=C(O)C(F)(F)F`, the Inhibition was determined as 100%. Next, `CNC(=O)c1ccccc1Nc1nc(Nc2ccc(CCN3CCN(C)CC3)cc2)ncc1Cl.Cl`: 97%. Next, `CCN(CC)CCN(Cc1ccc(-c2ccc(C(F)(F)F)cc2)cc1)C(=O)Cn1c(CCc2c(F)cc(F)cc2F)nc(=O)c2ccccc21.O=C(O)C(O)C(O)C(=O)O`: 89%. With `O=C(Nc1cccc(CN2CCCN(Cc3ccsc3)CC2)c1)c1ccc(-c2ccccc2)cc1.O=C(O)C(F)(F)F`, the Inhibition is listed as 90%. Next, `COc1ccc(-c2cc3ncnc(N4CCN(CCN5CCCC5)CC4)c3s2)cc1`: 98%; `Cc1ccccc1C1CCN(C2CCC(NC(=O)c3cc(-c4ccc(Cl)cc4)cs3)CC2)CC1` (configuration not stated): 100%. Next, `CNC(=O)CC(=O)NCCc1ccc(Cl)cc1`: 99%; `CCC(C)NCc1c(O)ccc2c(CNC(C)CC)c(O)ccc12.Cl` (configuration not stated): 100%; `Cc1cc(N[C@@H](CC(C)C)C(=O)Nc2ccccc2)nc(NCC2CCCCC2)n1.O=C(O)C(F)(F)F`: 100%. As to `CCn1c(C=Cc2cc(Br)ccc2O)nc2ccccc2c1=O`, the Inhibition stood at 95%. Turning to `O=C(Nc1ccc(Cl)cc1)Nc1cccc(-c2cccc(-c3nc4cc(C(F)(F)F)ccc4[nH]3)c2)c1`, the Inhibition is recorded as 99%. The same measure for `CCCc1ccccc1Nc1nc(C)cc(N(CC)CCCN2CCCCC2)n1.O=C(O)C(F)(F)F`: 98%. For `COc1cc(NC(=O)Nc2ccnc3ccccc23)cc(OC)c1.Cl`, the Inhibition was 98%. Take `Cc1cc(N2CCCC2)nc(Nc2ccc(NC(=O)C(C)Oc3ccccc3)cc2)n1` (configuration not stated): the Inhibition is 100%. `COc1ccc(CCN(C)CCCN2CCC(NC(=O)c3cccc4c(=O)c5ccccc5[nH]c34)CC2)cc1OC.O=C(O)C(=O)O` came in with an Inhibition of 99%.

For the compound `CCOC(=O)C1=C(C)NC2=C(C(=O)CC(C)(C)C2)C1c1ccc(Cl)cc1` (configuration not stated), the Inhibition was 96%. The same measure for `Cc1ccc(Nc2nc(C)cc(NC3CC3)n2)cc1`: 97%; for `O=C(Nc1ccc(-c2cccc(-c3nc4ccccc4[nH]3)c2)cc1)Nc1ccc2c(c1)OCO2`: 100%.

`CC(=O)c1ccc(NC(=O)Nc2ccc3nccc(N4CCN(C)CC4)c3c2)cc1` returned an Inhibition of 100%.

Compound `CC(C)(C)c1ccc(CN2CCC(CNC(=O)c3cc(-c4ccccc4F)cs3)C2)cc1.O=C(O)C(F)(F)F` (configuration not stated) gave an Inhibition of 100%. The same measure for `COc1cccc(CN2CCN(C(c3ccccc3)c3ccccc3)CC2)c1O.O=C(O)C(=O)O`: 99%.
